Tau ThT inhib – blocks human tau fibril formation measured by thioflavin T. AID 1460. recombinant tau K18 P301L, heparin-induced fibrillization, ThT fluorescence. Potency, µM (highest dose often 57.4 µM), actives largely listed as inhibitors. actives 2.1% (n = 270,000). P10636; note: nearly all actives have a fitted effect of over 55% in size
Target sequence (P10636 561-689 P618L limits assumed): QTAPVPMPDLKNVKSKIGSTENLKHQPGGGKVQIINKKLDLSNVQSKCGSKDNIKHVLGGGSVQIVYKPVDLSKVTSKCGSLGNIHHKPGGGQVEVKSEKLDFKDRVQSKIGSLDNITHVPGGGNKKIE
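K18 P301L tau (15 uM + 0.24 uM Alexa 594-tagged), heparin 20 uM, NaOAc pH 7, 6 h 37 C; ThT 30 uM, 1 h RT, ex 450/em 510 nm.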
Tau FP inhib – tau fibrillization inhibition (FP) | P10636 | K18 P301L tau heparin fibrillization, Alexa594 FP, 6 h | Potency, µM (doses to about 57.7 µM), usual class: inhibitors | actives 0.39% (n = 280,000) | AID 1468; note: nearly all actives have a fitted effect of over 55% in size
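FP of Alexa 594-tau after heparin (20 uM) induction. Substrate: human K18 P301L, 15 uM unlabeled, 0.24 uM labeled. Buffer 100 mM sodium acetate pH 7. 6 hr, 37 C.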
Tau fluor counter – counter-screen for tau fibril formation inhibitors. actives 0.93% (n = 280,000). tau K18 P301L (four-repeat tau fragment) Alexa594 fluorescence, heparin fibrillization. Potency, µM (titrated, usually from 57.7 µM). AID 1463; note: nearly all actives have a fitted effect of over 55% in size
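Human K18 P301L tau (15 uM unlabeled plus 0.24 uM Alexa 594-labeled, final) in 100 mM sodium acetate pH 7 was mixed with compound and 20 uM heparin and incubated 6 hr at 37 C.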
FBPA coupling cs – coupling enzyme interference in Giardia aldolase counter-screen | coupling enzyme system counterscreen, AmpLite Red fluorescence | activity change, negative = inhibition, % at 58.2 µM, hits read low | actives 0.67% (n = 290,000) | AID 2472; in the data active = activity change below about -30%
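First, compound is pin-transferred into glyceraldehyde-3-phosphate coupling-enzyme reagent at 57.5 uM final and held 10 min at RT. Next, substrate, coupling system and AmpLite Red are added. After 20 min RT, fluorescence (525/598 nm) is read.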
Sfp PPTase inh – inhibitors of Bacillus subtilis Sfp phosphopantetheinyl transferase; Biochemical Sfp PPTase activity, qHTS; Q9F4F7; actives 3.5% (n = 310,000); AID 1490; Potency, µM, usual class: inhibitors;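 note: the enzyme is Sfp with the accession as filed and its product quenches rhodamine fluorescence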
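Fluorescence-quenching assay: 15 nM Sfp-PPTase preincubated 15 min at room temperature with compound, then 5 uM rhodamine-CoA and 12.5 uM BHQ-2-labelled YbbR peptide added. Fluorescence (ex 525/em 598 nm) read at start and after 30 min; difference gives rate.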
Of the large screens only hits and unclear results are named; the others gave an inactive call; ! = not confirmed by another sample; [ ] = remark or other dose. In the library only some 5.2% were active in any assay of this set; here they are far more common. Unless noted, calls come from the whole dose curve; as a rule, active = well fitted curve in the direction sought with a large enough effect; inconclusive = small, poorly fitted or top-dose-only effect, or another doubt; inactive = no such curve, though single readings can be large; an effect the other way counts as inactive or inconclusive.

O=C(NCc1ccccc1Cl)c1cnc2sc(N3CCCCC3)nn2c1=O	none (no result: FBPA coupling cs, Sfp PPTase inh)
CCn1c(C(=O)NCc2ccc(C)cc2)cc2sc(Cl)cc21	none (no result: FBPA coupling cs, Sfp PPTase inh)
CC(=O)Sc1nc(-c2ccccc2)[nH]c1S(=O)(=O)c1ccc(C)cc1	Tau ThT inhib 28µM, Tau FP inhib 40µM, Sfp PPTase inh 2.5µM
Cc1ccccc1NC1=C/C(=N\S(=O)(=O)c2cccs2)c2ccccc2C1=O	Tau ThT inhib 8.9µM, Tau fluor counter inconclusive, FBPA coupling cs -46
COc1cccc(NC(=O)C(NCC2CCCCC2)c2ccccc2)c1 (centres undefined)	Sfp PPTase inh 50.1µM
O=C(Nc1nc(-c2ccc(Cl)s2)cs1)c1cccs1	Tau ThT inhib inconclusive, Tau FP inhib inconclusive, Tau fluor counter 28µM[quencher], Sfp PPTase inh inconclusive
Cc1cc(Nc2cccc(Cl)c2)nc2ccc(NC(=O)c3ccc(F)cc3Cl)cc12	Tau ThT inhib inconclusive, Tau FP inhib inconclusive, Tau fluor counter 4.5µM[quencher] (no result: FBPA coupling cs, Sfp PPTase inh)
CC(=O)N1CCC2(CCCN(c3ccc(-c4ccccc4)cc3)C2)CC1	Sfp PPTase inh inconclusive (no result: Tau ThT inhib, Tau FP inhib, Tau fluor counter)
COc1ccccc1CNC(=O)C1CCN(S(=O)(=O)c2ccc3c(c2)CCCN3C(C)=O)CC1	none (no result: FBPA coupling cs, Sfp PPTase inh)
COc1ccc2[nH]c(O)c(N=NC(=O)Cc3cccs3)c2c1	Tau ThT inhib 16µM, Tau fluor counter inconclusive
CC(=O)Nc1ccc(-c2cc(-c3ccc(NC(C)=O)cc3)nc(-c3ccccc3)n2)cc1	Tau FP inhib 14.1µM
O=C(NNc1nc2cc3c(cc2s1)OCCO3)c1ccc(F)cc1	Tau ThT inhib inconclusive, Sfp PPTase inh 56µM
Cc1c(C(=O)NCc2cccc(Br)c2)oc2ccc3c(c12)C(=O)CC(C)(C)O3	none (no result: FBPA coupling cs, Sfp PPTase inh)
COc1ccc(CC(=O)Nc2ccc3nc(Nc4cccc(Cl)c4)cc(C)c3c2)cc1OC	Tau ThT inhib inconclusive, Tau FP inhib inconclusive, Tau fluor counter 2.5µM[quencher] (no result: FBPA coupling cs, Sfp PPTase inh)
COc1ccccc1S(=O)(=O)Cc1ccc(C(=O)N2CCN(c3ccccn3)CC2)o1	Sfp PPTase inh 79µM
CCOC(=O)c1sc(N)c(C(=O)Nc2ccccc2)c1C	Sfp PPTase inh 20µM
CCCCNC(=O)C1CCC(CNS(=O)(=O)c2ccc(Cl)cc2)CC1 (centres undefined)	none (no result: FBPA coupling cs, Sfp PPTase inh)
Cc1ccc(Nc2nc(=O)c3cccnc3s2)cc1	none
CCCCOc1ccc(S(=O)(=O)Nc2ccc(NC(C)=O)cc2)cc1	none
CSc1ccc(CCNC(=O)Cn2ncn3c(cc4ccccc43)c2=O)cc1	none (no result: FBPA coupling cs, Sfp PPTase inh)
Cc1ccc(N2C(=O)CC(N(O)C3CC(=O)N(c4ccc(C)cc4)C3=O)C2=O)cc1 (centres undefined)	none
COc1ccc(OC)c(NC(=O)CSc2nccn2-c2cc(C)cc(C)c2)c1	none (no result: FBPA coupling cs, Sfp PPTase inh)
Cc1ccc(C2(C(F)(F)F)NC(=O)N3CCCN=C3S2)cc1 (centres undefined)	none
CC1(C)Cc2c(C#N)c(N3CCN(C(=O)c4ccco4)CC3)nc(-c3ccco3)c2CS1	Sfp PPTase inh 20µM
CCc1nc(-c2ccc(-c3ccc(OC)cc3)nc2OC)no1	Tau ThT inhib inconclusive
O=C(Nc1nc2cc3c(cc2s1)OCO3)c1ccco1	none (no result: Tau ThT inhib)
COC(=O)N/N=C/c1cc(N=Nc2ccccc2)ccc1O	Tau ThT inhib 1.1µM, Tau fluor counter inconclusive
Cc1ccc(C(=O)CSc2nc(C(C)C)nc3ccccc23)cc1	Tau ThT inhib inconclusive, Sfp PPTase inh 40µM
O=C(Cc1cccc(C(F)(F)F)c1)Nc1ccccc1	Tau FP inhib inconclusive
c1ccc(OCc2nnc3sc(C4COc5ccccc5O4)nn23)cc1 (centres undefined)	Tau ThT inhib inconclusive, Sfp PPTase inh 25µM
Cc1ccc(C(=O)Nc2nc(C)c(C(=O)N(C)C)s2)o1	none (no result: Tau ThT inhib, Tau FP inhib, Tau fluor counter)
COC(=O)CCC(=O)OC1(C)C(=O)C=C2C=C(C3CC3)N(c3cccc(C#N)c3)C=C2C1=O (centres undefined)	Tau ThT inhib inconclusive, FBPA coupling cs -32!
O=[N+]([O-])c1cc2c(cc1/C=N/n1c(-c3ccccn3)n[nH]c1=S)OCO2	Tau ThT inhib inconclusive, Sfp PPTase inh 22µM
c1ccc2c(c1)c1c3n2CCNC3CCC1 (centres undefined)	FBPA coupling cs -50.3, Sfp PPTase inh 79.4µM
CC1(C)CC(=O)C(=Cc2cn(-c3ccccc3)nc2-c2ccc(Cl)cc2)C(=O)C1	Sfp PPTase inh 89.1µM (no result: FBPA coupling cs)
COC(=O)C1=C(C(=O)OC)[C@@H]2N(C)c3ccccc3[C@@]23C[C@@H](CO)N(C(=O)c2ccco2)C3=N1	none
Cc1ccsc1/C=C1/SC(N2CC(C)OC(C)C2)=NC1=O (centres undefined)	Tau ThT inhib inconclusive, Sfp PPTase inh 56µM
CO[C@@H]1COC(=O)[C@H](COCc2ccccc2)NC(=O)C/C=C\[C@@H](C)[C@H](OC)COC(=O)[C@@H](C)NC(=O)C/C=C\[C@H]1C	none
CCc1c(O)nc(SC2CC(=O)N(c3ccccc3)C2=O)[nH]c1=O (centres undefined)	Sfp PPTase inh inconclusive
CCC(=O)C1=C(c2ccccc2)N(C(=O)CC)n2c(nnc2C2CCCCC2)S1	none (no result: FBPA coupling cs, Sfp PPTase inh)
Cc1nc(NC(=S)NC(=O)c2ccco2)sc1C(=O)N(C)C	Sfp PPTase inh 22µM (no result: Tau ThT inhib, Tau FP inhib, Tau fluor counter)
COC(=O)C1=COC(C)C2CN3CCc4c([nH]c5ccccc45)C3CC12 (centres undefined)	none
CC1=CC(C)(C)Nc2ccc(OC(=O)CN3C(=O)c4ccccc4C3=O)cc21	Tau ThT inhib inconclusive, Tau fluor counter 16µM[quencher]
O=C(O)CSc1c2c(nc3cc(C(=O)N4CCOCC4)ccc13)CCCC2	Sfp PPTase inh 50.1µM
CC1=CC(C)(C)Nc2ccc(OC(=O)CN3C(=O)c4cccc5cccc(c45)C3=O)cc21	Tau ThT inhib 13µM, Tau FP inhib inconclusive, Tau fluor counter inconclusive, FBPA coupling cs -54, Sfp PPTase inh 40µM
CCCCCOCC1CC(C/C(C)=N/NC(N)=S)C(=O)O1 (centres undefined)	Sfp PPTase inh 44.7µM
COCCNC(=O)C(=O)Nc1c2c(nn1-c1ccccc1)CS(=O)(=O)C2	none (no result: FBPA coupling cs, Sfp PPTase inh)
COc1ccc(C2C=C(Nc3ccccc3)C(=O)N2c2ccccc2)cc1OC (centres undefined)	Tau ThT inhib 13µM, Tau FP inhib inconclusive, Sfp PPTase inh inconclusive
CCN(c1ccc(C)cc1)S(=O)(=O)c1nnc(NC(=O)c2cccs2)s1	none (no result: FBPA coupling cs, Sfp PPTase inh)
O=C(CSc1cnc2ccccc2n1)c1ccc(F)cc1	Tau ThT inhib 14µM
